Laboratory results reported in PubChem BioAssay.
Activity calls are given as the source filed them.

Assays:
[1] = test system: PRMT1 (protein arginine N-methyltransferase 1); assay: PRMT1 binders on small-molecule microarrays, primary screen, biochemical, small-molecule microarray, 635 nm fluorescence (AID 1088); settings: small-molecule microarray binding, higher = more signal;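 also: binding of Prmt1 protein to compounds spotted on small-molecule microarray slides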
[2] = yeast growth modulation, basal conditions, primary screen, YJM789 clinical isolate, OD600, 24 h (AID 1089);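 also: growth of clinical yeast isolate S. cerevisiae YJM 789 seeded 1000 cells per well; test concentration not given here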; settings: S. cerevisiae YJM789 growth, higher = more signal, called active from +8 up or from −8 down
[3] = fission yeast growth modulation, primary screen, strain 972, OD600, 24 h, no modulator (AID 1090);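 also: basal condition with compound alone and no growth modifier present; test concentration not given here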; settings: S. pombe 972 growth, higher = more signal, called active from +8 up or from −8 down
[4] = S. cerevisiae growth modulation with rapamycin, primary screen, strain BY4716, OD600, 96 h (AID 1091); settings: higher = more signal, called active from +8 up or from −8 down; also: test concentration not given here
[5] = biological target: Torsin-1A-interacting protein 2 (Homo sapiens) (UniProt Q8NFQ8); assay: LULL1 binders on small-molecule microarray, primary screen, cell lysate, human LULL1 lysate, 635/667 nm fluorescence (AID 1092); settings: hLULL1 lysate binding, 635 nm fluorescence, higher = more signal;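 also: probe is lysate of COS7 cells overexpressing human LULL1; score merges per-feature 667 nm fluorescence with signal-to-noise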
[6] = E. coli growth modulation, two-sided OD650, primary screen, E. coli filamentation project, strain DRC41, 24 h (AID 1093); settings: OD650, 24 h, higher = more signal, called active from +8 up or from −8 down;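 also: MC1000 strain lacking acrAB efflux and sulA so SOS filamentation is blocked; test concentration not given here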
[7] = small-molecule microarray binders of probe aLefty2, primary screen, biochemical, biotinylated probe, 635/667 nm fluorescence (AID 1094); settings: higher = more signal;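 also: score merges spot fluorescence near 667 nm with spot signal-to-noise ratio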
[8] = test system: Noggin (protein binding on small-molecule microarray); assay: Noggin binders on small-molecule microarray, primary screen, biochemical, 635/667 nm fluorescence (AID 1095); settings: 635 nm fluorescence, higher = more signal;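 also: score merges 667 nm feature fluorescence with signal to noise over triplicate slides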
[9] = biological target: Neurogenic locus notch homolog protein 3 (Homo sapiens) (UniProt Q9UM47); assay: NOTCH3 binders on small-molecule microarray, primary screen, biochemical, 635/667 nm fluorescence (AID 1096); settings: NOTCH3 binding, 635 nm fluorescence, higher = more signal
[10] = small-molecule microarray binders of probe aEGFR, primary screen, biochemical, biotinylated probe, 635/667 nm fluorescence (AID 1097); settings: higher = more signal;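 also: probe is a biotinylated anti-EGFR antibody binding compounds printed on slides; score combines fluorescence near 667 nm and signal to noise of each spot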
[11] = test system: Plasmodium falciparum Sir2 (PF13_0152, Sir2A); assay: pfSir2 binders on small-molecule microarrays, primary screen, biochemical, small-molecule microarray, 635 nm fluorescence (AID 1098); settings: small-molecule microarray binding, fluorescence 635 nm; higher = more signal;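 also: score merges spot fluorescence intensity with its signal-to-noise ratio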
[12] = small-molecule microarray binders of probe aDKK1, primary screen, biochemical, biotinylated probe, 635/667 nm fluorescence (AID 1099); settings: higher = more signal;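 also: score merges 667nm spot fluorescence with signal to noise across triplicate slides; reference of the scale not given here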
[13] = small-molecule microarray binders of probe aCHRDL2, primary screen, biochemical, biotinylated probe, 635/667 nm fluorescence (AID 1100); settings: higher = more signal
[14] = splicing luciferase reporter signal modulators, primary screen, spliceosome inhibition project, cell-based, HEK293, splice +/- reporter (AID 1101); settings: luminescence, 24 h, higher = more signal, called active from +8 up or from −8 down;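 also: HEK293 cells carrying a splicing-competent luciferase reporter gene; test concentration not given here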
[15] = biological target: Fibroblast growth factor 10 (Homo sapiens) (UniProt O15520); assay: FGF10 binders on small-molecule microarrays, primary screen, biochemical, small-molecule microarray, 635 nm fluorescence (AID 1102); settings: FGF10 binding, fluorescence 635 nm, higher = more signal
[16] = test system: glycogen synthase kinase-3 (GSK3A per assay name; protocol says GSK3B); assay: GSK3 binders on small-molecule microarrays, primary screen, biochemical, small-molecule microarray, 635 nm fluorescence, GSK3A (AID 1103); settings: small-molecule microarray binding, fluorescence 635 nm; higher = more signal; also: the record names both GSK3A and GSK3B
[17] = biological target: Epidermal growth factor receptor (Homo sapiens) (UniProt P00533); assay: EGFR binders on small-molecule microarrays, primary screen, biochemical, small-molecule microarray, 635 nm fluorescence (AID 1104); settings: EGFR binding, higher = more signal;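 also: score merges 667 nm emission intensity with spot signal to noise over triplicate slides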
[18] = biological target: Follistatin-related protein 3 (Homo sapiens) (UniProt O95633); assay: FSTL3 binders on small-molecule microarrays, primary screen, biochemical, small-molecule microarray, 635 nm fluorescence (AID 1105); settings: FSTL3 binding, higher = more signal;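 also: score merges emission near 667 nm and signal to noise per printed spot across three slides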
[19] = biological target: Dickkopf-related protein 1 (Homo sapiens) (UniProt O94907); assay: DKK1 binders on small-molecule microarrays, primary screen, biochemical, small-molecule microarray, 635 nm fluorescence scan (AID 1106); settings: DKK1 binding, higher = more signal;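 also: score merges emission near 667 nm with signal to noise over three replicate slides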
[20] = test system: Inhibin beta A chain (activin A); assay: INHBA (activin A) binders on microarrays, primary screen, biochemical, small-molecule microarray, 635 nm fluorescence scan (AID 1107); settings: small-molecule microarray binding, higher = more signal;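 also: mouse activin A protein probed at 4.33 µg/mL on printed slides; score merges bound-protein fluorescence near 667 nm with spot signal-to-noise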

Chain of Neurogenic locus notch homolog protein 3 (Homo sapiens) (Q9UM47 whole entry, looked up): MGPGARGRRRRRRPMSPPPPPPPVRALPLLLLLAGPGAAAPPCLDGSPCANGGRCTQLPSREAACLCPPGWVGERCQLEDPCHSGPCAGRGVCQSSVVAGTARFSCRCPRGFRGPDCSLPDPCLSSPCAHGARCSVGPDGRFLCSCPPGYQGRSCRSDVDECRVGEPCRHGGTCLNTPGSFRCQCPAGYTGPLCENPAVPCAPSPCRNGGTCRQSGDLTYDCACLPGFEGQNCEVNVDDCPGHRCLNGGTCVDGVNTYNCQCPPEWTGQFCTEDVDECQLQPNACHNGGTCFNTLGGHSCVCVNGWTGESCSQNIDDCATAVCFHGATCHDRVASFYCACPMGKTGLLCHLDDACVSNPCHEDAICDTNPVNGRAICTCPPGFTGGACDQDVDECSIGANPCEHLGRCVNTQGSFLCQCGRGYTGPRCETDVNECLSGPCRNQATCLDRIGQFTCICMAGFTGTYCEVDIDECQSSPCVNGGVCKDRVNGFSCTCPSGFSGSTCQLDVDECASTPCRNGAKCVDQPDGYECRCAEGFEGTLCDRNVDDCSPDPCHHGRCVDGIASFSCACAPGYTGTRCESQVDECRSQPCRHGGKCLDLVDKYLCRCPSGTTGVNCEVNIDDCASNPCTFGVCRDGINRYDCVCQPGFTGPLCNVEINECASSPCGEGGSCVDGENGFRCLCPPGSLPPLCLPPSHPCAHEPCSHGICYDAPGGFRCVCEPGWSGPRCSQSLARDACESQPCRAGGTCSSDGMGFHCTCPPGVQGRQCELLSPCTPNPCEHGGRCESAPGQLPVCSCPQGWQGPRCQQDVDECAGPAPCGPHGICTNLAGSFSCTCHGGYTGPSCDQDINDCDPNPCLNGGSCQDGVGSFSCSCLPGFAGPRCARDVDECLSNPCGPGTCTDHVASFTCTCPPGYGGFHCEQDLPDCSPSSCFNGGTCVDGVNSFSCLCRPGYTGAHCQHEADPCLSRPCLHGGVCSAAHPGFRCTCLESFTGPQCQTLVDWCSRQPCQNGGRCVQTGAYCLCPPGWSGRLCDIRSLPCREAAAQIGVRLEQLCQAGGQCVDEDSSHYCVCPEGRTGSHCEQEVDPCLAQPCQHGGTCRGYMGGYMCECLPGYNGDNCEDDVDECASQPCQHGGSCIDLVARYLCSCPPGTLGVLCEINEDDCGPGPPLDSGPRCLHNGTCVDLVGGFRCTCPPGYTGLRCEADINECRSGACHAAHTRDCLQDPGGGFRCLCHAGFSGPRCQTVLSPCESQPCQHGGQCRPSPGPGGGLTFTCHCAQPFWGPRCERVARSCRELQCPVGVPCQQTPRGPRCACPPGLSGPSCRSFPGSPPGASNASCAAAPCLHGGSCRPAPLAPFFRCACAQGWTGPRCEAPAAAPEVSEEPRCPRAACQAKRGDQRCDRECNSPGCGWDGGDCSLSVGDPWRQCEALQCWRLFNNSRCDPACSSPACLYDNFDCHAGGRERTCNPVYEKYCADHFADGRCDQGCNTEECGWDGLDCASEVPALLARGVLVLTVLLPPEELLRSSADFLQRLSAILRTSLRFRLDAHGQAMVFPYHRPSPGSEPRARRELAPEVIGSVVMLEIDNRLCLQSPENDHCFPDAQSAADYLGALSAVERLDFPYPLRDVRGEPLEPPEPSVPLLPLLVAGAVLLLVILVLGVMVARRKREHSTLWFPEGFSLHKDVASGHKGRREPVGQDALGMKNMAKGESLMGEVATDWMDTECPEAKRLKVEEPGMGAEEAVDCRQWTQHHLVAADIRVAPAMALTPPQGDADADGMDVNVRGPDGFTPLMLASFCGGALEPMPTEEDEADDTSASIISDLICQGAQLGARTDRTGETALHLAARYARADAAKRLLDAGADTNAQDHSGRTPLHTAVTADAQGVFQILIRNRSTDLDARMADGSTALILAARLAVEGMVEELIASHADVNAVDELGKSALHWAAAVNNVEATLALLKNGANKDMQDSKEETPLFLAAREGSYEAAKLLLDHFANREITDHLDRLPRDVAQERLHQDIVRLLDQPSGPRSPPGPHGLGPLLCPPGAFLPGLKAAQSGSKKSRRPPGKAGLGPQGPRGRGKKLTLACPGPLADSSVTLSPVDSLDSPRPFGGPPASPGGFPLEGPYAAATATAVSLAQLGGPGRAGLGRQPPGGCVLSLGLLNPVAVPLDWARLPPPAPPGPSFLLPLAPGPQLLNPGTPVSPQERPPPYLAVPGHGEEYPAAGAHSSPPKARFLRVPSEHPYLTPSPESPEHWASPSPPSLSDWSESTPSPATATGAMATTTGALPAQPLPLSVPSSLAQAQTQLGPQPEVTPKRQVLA
Chain of Torsin-1A-interacting protein 2 (Homo sapiens) (Q8NFQ8 whole entry, looked up): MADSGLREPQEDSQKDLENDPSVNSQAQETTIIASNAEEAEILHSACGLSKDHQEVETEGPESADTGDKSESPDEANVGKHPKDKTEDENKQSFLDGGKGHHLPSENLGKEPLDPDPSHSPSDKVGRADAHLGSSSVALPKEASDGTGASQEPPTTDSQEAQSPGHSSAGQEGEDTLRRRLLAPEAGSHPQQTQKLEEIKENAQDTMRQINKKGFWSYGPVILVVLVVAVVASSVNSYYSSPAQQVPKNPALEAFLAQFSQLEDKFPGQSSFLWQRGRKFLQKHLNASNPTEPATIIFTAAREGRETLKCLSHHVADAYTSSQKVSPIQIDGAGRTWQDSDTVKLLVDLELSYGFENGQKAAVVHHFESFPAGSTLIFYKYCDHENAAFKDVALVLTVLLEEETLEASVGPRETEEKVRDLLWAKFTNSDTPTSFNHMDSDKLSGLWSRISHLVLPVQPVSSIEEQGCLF
Chain of Follistatin-related protein 3 (Homo sapiens) (O95633 whole entry, looked up): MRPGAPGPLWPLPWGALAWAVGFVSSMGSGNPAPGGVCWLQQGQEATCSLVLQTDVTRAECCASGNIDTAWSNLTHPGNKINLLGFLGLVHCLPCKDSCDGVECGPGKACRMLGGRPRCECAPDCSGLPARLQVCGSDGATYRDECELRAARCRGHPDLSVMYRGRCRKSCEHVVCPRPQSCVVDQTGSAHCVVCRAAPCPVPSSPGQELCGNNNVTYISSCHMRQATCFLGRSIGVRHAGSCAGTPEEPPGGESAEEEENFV
Chain of Dickkopf-related protein 1 (Homo sapiens) (O94907 whole entry, looked up): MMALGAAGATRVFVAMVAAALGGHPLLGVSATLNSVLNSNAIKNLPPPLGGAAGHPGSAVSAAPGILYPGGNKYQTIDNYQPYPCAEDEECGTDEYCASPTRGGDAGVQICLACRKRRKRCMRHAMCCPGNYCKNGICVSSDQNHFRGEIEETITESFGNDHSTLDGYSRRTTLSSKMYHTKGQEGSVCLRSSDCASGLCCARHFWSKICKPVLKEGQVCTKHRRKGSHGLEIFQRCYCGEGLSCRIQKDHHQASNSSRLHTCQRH
Chain of Epidermal growth factor receptor (Homo sapiens) (P00533 whole entry, looked up): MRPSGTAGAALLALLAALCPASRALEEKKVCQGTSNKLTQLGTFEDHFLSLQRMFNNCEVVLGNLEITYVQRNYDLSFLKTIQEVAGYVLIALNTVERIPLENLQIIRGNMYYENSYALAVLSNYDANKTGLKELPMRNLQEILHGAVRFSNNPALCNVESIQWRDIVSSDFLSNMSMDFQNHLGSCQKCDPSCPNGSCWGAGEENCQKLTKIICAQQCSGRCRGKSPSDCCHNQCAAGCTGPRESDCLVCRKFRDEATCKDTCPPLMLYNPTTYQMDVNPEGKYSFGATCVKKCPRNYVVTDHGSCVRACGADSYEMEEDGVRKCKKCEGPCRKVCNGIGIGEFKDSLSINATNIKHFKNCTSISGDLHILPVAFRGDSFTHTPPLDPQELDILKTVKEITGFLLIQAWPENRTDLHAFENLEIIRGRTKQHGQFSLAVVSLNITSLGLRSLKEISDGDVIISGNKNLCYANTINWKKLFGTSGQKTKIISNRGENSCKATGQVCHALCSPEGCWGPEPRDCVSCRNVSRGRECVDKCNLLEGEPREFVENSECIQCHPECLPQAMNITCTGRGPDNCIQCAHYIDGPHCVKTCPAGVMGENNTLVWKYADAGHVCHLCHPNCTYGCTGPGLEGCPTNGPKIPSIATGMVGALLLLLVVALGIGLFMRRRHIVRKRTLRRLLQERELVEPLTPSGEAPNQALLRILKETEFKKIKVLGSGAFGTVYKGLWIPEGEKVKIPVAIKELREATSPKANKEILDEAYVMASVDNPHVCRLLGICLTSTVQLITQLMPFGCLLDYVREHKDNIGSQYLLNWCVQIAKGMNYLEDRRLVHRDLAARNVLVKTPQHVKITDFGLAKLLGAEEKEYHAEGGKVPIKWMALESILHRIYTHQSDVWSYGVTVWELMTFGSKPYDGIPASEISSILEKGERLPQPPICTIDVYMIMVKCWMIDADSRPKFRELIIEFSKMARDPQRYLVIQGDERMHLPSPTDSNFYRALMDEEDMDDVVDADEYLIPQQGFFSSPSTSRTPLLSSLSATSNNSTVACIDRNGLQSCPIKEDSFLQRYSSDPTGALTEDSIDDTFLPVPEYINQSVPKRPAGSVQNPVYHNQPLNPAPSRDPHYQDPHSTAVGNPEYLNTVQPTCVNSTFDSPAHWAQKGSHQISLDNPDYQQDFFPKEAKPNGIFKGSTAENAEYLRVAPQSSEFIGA
Chain of Fibroblast growth factor 10 (Homo sapiens) (O15520 whole entry, looked up): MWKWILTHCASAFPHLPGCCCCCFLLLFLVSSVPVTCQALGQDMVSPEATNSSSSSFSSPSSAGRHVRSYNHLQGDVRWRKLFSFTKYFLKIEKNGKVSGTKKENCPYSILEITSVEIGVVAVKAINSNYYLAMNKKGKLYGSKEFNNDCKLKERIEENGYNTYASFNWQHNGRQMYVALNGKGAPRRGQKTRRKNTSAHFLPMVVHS

SMILES	composite z-score [1]	z-score [2]	z-score [3]	z-score [4]	composite z-score [5]	z-score [6]	composite z-score [7]	composite z-score [8]	composite z-score [9]	composite z-score [10]	composite z-score [11]	composite z-score [12]	composite z-score [13]	z-score [14]	composite z-score [15]	composite z-score [16]	composite z-score [17]	composite z-score [18]	composite z-score [19]	composite z-score [20]
O=C1O[C@H](c2ccccc2)[C@H](c2ccccc2)N2[C@H]1[C@@H](C(=O)O)[C@]1(C(=O)Nc3ccc(C#CC4(O)CCCCCC4)cc31)[C@H]2c1ccc(OCCO)cc1	1.37	2.28 (inactive)	0.219 (inactive)	0.124 (inactive)	3.58	-0.831 (inactive)	-0.124	-0.338	0.528	-0.216	0.303	0.2	0.388	-0.117 (inactive)	0.299	0.132	-0.329	0.418	-0.623	-0.374
COC(=O)C(CC#Cc1ccc2c(c1)[C@]1(C(=O)N2)[C@H](c2ccc(OCCO)cc2)N2[C@H](c3ccccc3)[C@H](c3ccccc3)OC(=O)[C@H]2[C@@H]1C(=O)NC[C@H](O)c1ccccc1)C(=O)OC	1.54	2.37 (inactive)	0.31 (inactive)	7.43 (inactive)	2.41	1.89 (inactive)	-0.141	0.617	0.908	-0.0856	1.62	0.392	0.473	0.348 (inactive)	0.826	0.801	0.0713	0.617	0.271	0.39
C=C[C@H](COC(C)=O)N(Cc1ccc(OC(C)=O)c(OC)c1)S(=O)(=O)c1ccc(Br)cc1	0.484	-2.5 (inactive)	-1.08 (inactive)	0.105 (inactive)	1.81	1.24 (inactive)	0.15	0.337	0.176	0.312	0.723	0.64	0.612	-1.16 (inactive)	0.934	1.06	0.493	0.579	0.844	0.426
COc1ccc(CCN2C(=O)[C@@]3(Cc4ccccc42)c2ccccc2C(=O)N(Cc2ccccc2Cl)[C@H]3c2ccc(CO)cc2)cc1	1.34	-0.411 (inactive)	-1.51 (inactive)	-1.24 (inactive)	0.494	0.169 (inactive)	-0.126	-1.05	-0.981	-0.169	1.14	0.546	0.929	-0.0194 (inactive)	-0.202	-1.01	-1.12	-0.61	-0.695	0.38
CCOC(=O)C1=CC[C@@H](c2ccccc2)N(S(=O)(=O)c2ccc(C)cc2)[C@H]1C(=O)OCC	0.334	0.19 (inactive)	0.572 (inactive)	1.94 (inactive)	1.14	0.157 (inactive)	0.415	0.0818	0.0539	0.202	-0.0664	0.955	1.02	-0.287 (inactive)	0.605	1.13	0.117	0.533	-0.249	1.04
O=C1c2ccccc2[C@@]2(Cc3ccccc3N(Cc3ccccc3)C2=O)[C@H](c2ccc(CO)cc2)N1C1CCCCC1	1.21	-0.676 (inactive)	1.1 (inactive)	-0.619 (inactive)	0.525	-0.0011 (inactive)	-0.239	0.61	0.269	-0.2	1.3	-0.367	-0.292	-0.322 (inactive)	0.831	0.152	0.131	0.41	0.662	0.784
CC(C)N1C(=O)C[C@@](C(=O)NCc2ccccc2)(c2ccc([N+](=O)[O-])cc2)[C@H]1c1ccc(CO)cc1	1.01	0.296 (inactive)	-0.203 (inactive)	-0.881 (inactive)	3.48	0.796 (inactive)	0.16	-0.112	0.199	-0.167	0.142	-0.0752	0.934	0.0798 (inactive)	0.484	0.321	-0.786	-0.17	-0.0781	0.0614
